In all, about 290,000 compounds went through this assay and about 3,500 (1.2%) were called active. This is one part of a sample in which actives are shown more often than they occur. Values without a mark were called inactive.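 Rule for the calls: active = inhibition above the campaign mean inhibition over all tested compounds plus 3 SD (cut at about 28% in these data); inactive = the rest.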

The subject of the experiment is M18 aspartyl aminopeptidase (Plasmodium falciparum 3D7). Briefly: PfM18AAP inhibitors, malaria aminopeptidase, primary screen, biochemical, QFRET, recombinant enzyme (AID 1822).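 Note: 0% = plate median of test compound wells and 100% = 2 mM ZnCl2.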 To be noted: H-Glu-NHMec fluorogenic cleavage, at 7.35 µM, stronger effect = higher value.
`COCCCNC(=O)C1CC(=O)N(CCc2ccc(F)cc2)C1` (stereo unspecified): the inhibition was 2.65%.

As for `Cc1ccc(OCc2n[nH]c(=S)n2-c2ccc(C)cc2)cc1`, the inhibition is 14.1%.

As to `Cc1cc(/C=C2\SC(=O)N(C)C2=O)c(C)n1-c1cccc(C(=O)O)c1`, the inhibition is 7.23%.

As for `COc1cccc(NC(=O)N2CCC(NC(=O)C(Cc3cccc(C)c3)NC(C)=O)CC2)c1` (stereo unspecified), the inhibition was -1.52%.

`COc1cc(NC(=S)N2CCCC(C)C2)c(OC)cc1Cl` (stereo unspecified): the inhibition was 33.9% (active).

For `O=c1c2ccccc2[nH]c(=S)n1CCN1CCC(=C(c2ccc(F)cc2)c2ccc(F)cc2)CC1`, the inhibition was -3.53%.

For the compound `Cc1cccc(N2CCN(C(=O)CCS(=O)(=O)c3ccc4c(c3)NC(=O)C(C)S4)CC2)c1C` (stereo unspecified), the inhibition was -6.34%.

`O=[N+]([O-])c1ccc(N=Cc2c(O)ccc3ccccc23)cc1`: the inhibition was -0.85%.

For `CC1CCC2(CC1)NC(=O)N(Cc1nnc(-c3cccs3)o1)C2=O` (stereo unspecified), the inhibition was -3.12%.

On to `Cc1ccc2nc(-c3cccc(Br)c3)cc(C(=O)Nn3cnnc3)c2c1`, for which the inhibition was 60.7% (active).

Turning to `O=C(Nc1nsc(-c2ccccc2)n1)c1ccncc1`, the inhibition was -9.47%.

`O=C(CCC1CCCC1)N=C1SC2CS(=O)(=O)CC2N1Cc1ccccc1` (stereo unspecified): the inhibition was 9.31%.

`Cn1cc[n+](C)c1COc1ccc(C=O)cc1`: the inhibition was -14%.

Turning to `COc1ccc(OCC(=O)Nc2nnc(-c3ccco3)s2)cc1`, the inhibition is 29.5% (active).

Take `C=CCN(C(=O)Nc1ccc2oc(C)nc2c1)c1ccccc1`: the inhibition is 13%.

Turning to `COc1cc(C(=S)N2CCOCC2)cc(OC)c1OC(=O)c1cc([N+](=O)[O-])cc([N+](=O)[O-])c1`, the inhibition is 8.8%.

Consider `Cc1ccc(/C=N/NC(=S)Nc2cccc(S(=O)(=O)N(C)C)c2)o1`, for which the inhibition is 9.59%.

For `CC(=O)Oc1ccc(N(C(C)=O)S(=O)(=O)c2ccc3ccccc3c2)cc1Br`, the inhibition was -1.42%.

Turning to `Cc1csc(=Nc2ccccc2)n1CCO`, the inhibition is 2.31%.

Take `CC(=O)c1ccc(N2CCN(CC(O)c3ccccc3)CC2)cc1` (stereo unspecified): the inhibition is -0.23%.

As for `O=c1[nH]c2c(c(=O)n1Cc1ccccc1)CCC2`, the inhibition is -7.19%.

Take `CC(C)c1ccc(NC(=S)NNc2ccc(Cl)c(C(=O)O)c2)cc1`: the inhibition was 39.9% (active).

Turning to `CCC1(CC)Cc2ccccc2-c2nc(CCl)[nH]c(=O)c21`, the inhibition was 2.03%.

In the case of `Cn1sc(=O)c2cc(S(=O)(=O)NC3CC3)ccc21`, the inhibition is 43% (active).

As to `CC(=O)C(C)n1cnc2scc(-c3ccc(C)cc3)c2c1=O` (stereo unspecified), the inhibition is 0.85%.

For `Cc1cc(C(=O)N/N=C/c2ccc(O)c([N+](=O)[O-])c2)c(C)n1-c1ccc(F)cc1`, the inhibition is 1.56%.

On to `CCC(C)(C)NC(=O)C1c2ccccc2Oc2ccccc21`, for which the inhibition was 0.98%.

Consider `CN(c1ccc(O)cc1)c1nc(-c2cccnc2)cs1`, for which the inhibition was 7.5%.

Consider `O=c1[nH]c(NCCO)nnc1Cc1ccc(Cl)cc1`, for which the inhibition is 5.33%.

Regarding `COc1cccc(CC(=O)Nc2nc(-c3ccc(OC)c(OC)c3)cs2)c1`, the inhibition was -8.12%.

`CCOC(=O)c1c(-c2ccccc2)oc2cc(Br)c(O)cc12`: the inhibition was -7.24%.

As to `CCc1ccc(-c2cc3c(=O)n(CC(=O)NCCCN4CCN(Cc5ccccc5)CC4)nc(C)n3n2)cc1`, the inhibition is -0.45%.

Turning to `O=[N+]([O-])c1ccc(N2CCSCC2)cc1O`, the inhibition is 7.26%.

For the compound `COC(=O)c1cc(NS(=O)(=O)c2ccc3c(c2)c(=O)n(C)c(=O)n3C)cc(C(=O)OC)c1`, the inhibition was 7.75%.

On to `COc1cc(C2/C(=C(\O)c3ccc4c(c3)CC(C)O4)C(=O)C(=O)N2Cc2ccco2)ccc1O` (stereo unspecified), for which the inhibition was 45.6% (active).

As to `Cc1nc2ccccc2n1CC(=O)N/N=C/c1cccnc1`, the inhibition is 0.09%.
